From PubChem BioAssay (NCATS)
Records with an inconclusive call do not appear. Entries that show only a call come without a potency. The source holds several records for some structures; these can differ, active in one and inactive in another. Active and inactive are the calls of the source. Unless noted, the call rests on the fitted dose curve; in most records, active means well fitted curve in the direction sought with a large enough effect; inconclusive means small, poorly fitted or top-dose-only effect, or another doubt; inactive means no such curve, though single readings can be large; an effect the other way counts as inactive or inconclusive.

Legend:
[1] = molecular target: Protein phosphatase 1D (Homo sapiens) (UniProt O15297); test: RapidFire Mass Spectrometry qHTS Assay for Modulators of WT P53-Induced Phosphatase 1 (WIP1) (AID 1347424);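 further: amount of dephosphorylated VEPPL-S-QETFS peptide product formed by WIP1; series mostly up to about 63 µM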
Sequence of Protein phosphatase 1D (Homo sapiens) (O15297 whole entry, looked up): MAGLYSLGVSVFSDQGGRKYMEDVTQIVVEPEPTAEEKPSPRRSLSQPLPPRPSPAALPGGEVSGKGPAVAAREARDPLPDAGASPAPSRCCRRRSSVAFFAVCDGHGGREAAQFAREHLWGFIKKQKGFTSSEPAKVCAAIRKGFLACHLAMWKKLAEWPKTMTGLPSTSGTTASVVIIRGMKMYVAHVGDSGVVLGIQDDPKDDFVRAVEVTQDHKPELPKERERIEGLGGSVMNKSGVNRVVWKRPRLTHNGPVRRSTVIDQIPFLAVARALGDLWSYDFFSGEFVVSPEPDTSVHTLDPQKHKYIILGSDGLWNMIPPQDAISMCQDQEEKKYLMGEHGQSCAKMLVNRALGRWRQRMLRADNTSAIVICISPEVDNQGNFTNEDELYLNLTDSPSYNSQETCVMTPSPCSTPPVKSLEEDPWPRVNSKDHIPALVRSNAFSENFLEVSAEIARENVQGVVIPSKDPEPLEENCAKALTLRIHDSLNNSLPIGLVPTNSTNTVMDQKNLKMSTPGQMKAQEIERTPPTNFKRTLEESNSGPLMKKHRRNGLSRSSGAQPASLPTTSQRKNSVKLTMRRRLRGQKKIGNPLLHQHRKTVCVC
How it was run: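 10 nM WIP1 + cpd, 1 h RT; + 2 uM VEPPL-pS-QETFS, 5 min RT; stop 0.5% formic acid; labelled product standard 1 uM; RapidFire MS. Buffer 50 mM Tris pH 7.5, 30 mM MgCl2, 1 mM TCEP.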

[2] = molecular target: Protein phosphatase 1D (Homo sapiens) (UniProt O15297); test: Rhodamine-PBP qHTS Assay for Modulators of WT P53-Induced Phosphatase 1 (WIP1) (AID 1347425)
How it was run: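 WIP1 (5 nM final) was preincubated with compound for 1 hour at room temperature. It then dephosphorylated 10 uM VEPPL-pS-QETFS peptide in Tris-HCl pH 7.5 with 30 mM MgCl2. Released Pi was detected by 10 uM Rh-PBP fluorescence (ex 525/em 598 nm) read at 1-min intervals for 11 min, as delta f1 - f0.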

[3] = Primary qHTS for inhibitors of La Crosse Virus (LACV) - induced cell death in SH-SY5Y cells (AID 1508616);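 further: top concentration of the series differs between compounds; higher means more rescue of cells from virus-induced death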
How it was run: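 SH-SY5Y cells (6000/well) plated 24 h, then given compounds by pin transfer and LACV at 0.01 MOI for 6 days at 37C. Viability measured by ATPLite luminescence, normalized to infected DMSO and uninfected DMSO.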

[4] = molecular target: Calcium and integrin-binding protein 1 (Homo sapiens) (UniProt Q99828); test: Primary qHTS for Identification of Calcium Integrin Binding Protein 1 (CIB1) Competitor (AID 1508620);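 further: GST tagged CIB1 binding a fluorescein labelled alphaIIb integrin peptide tracer; top concentration of the series differs between compounds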
Sequence of Calcium and integrin-binding protein 1 (Homo sapiens) (Q99828 whole entry, looked up): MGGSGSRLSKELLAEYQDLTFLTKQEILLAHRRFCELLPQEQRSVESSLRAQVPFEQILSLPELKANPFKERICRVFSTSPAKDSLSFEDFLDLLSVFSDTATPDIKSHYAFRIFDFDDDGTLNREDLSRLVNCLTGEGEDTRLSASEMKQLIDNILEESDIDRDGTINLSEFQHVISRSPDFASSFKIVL
How it was run: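 CIB1-GST (1 uM final) and compound incubated 15 min at room temperature before adding FITC-alphaIIb peptide tracer (100 nM final). Competition for binding read by fluorescence polarization (ex 480, em 540) after another 15 min at room temperature.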

[5] = Primary qHTS for small molecule stabilizers of the endoplasmic reticulum resident proteome: Secreted ER Calcium Modulated Protein (SERCaMP) assay (AID 1508630); further: potency means the concentration at half of the fitted maximal effect
How it was run: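 GLuc-SERCaMP-expressing SH-SY5Y cells, pretreated 16 h with compound, are challenged with thapsigargin to empty ER calcium stores; after 4 h, coelenterazine is added directly to the medium and luminescence is imaged.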

[6] = A High-Content qHTS Against Drug Library for the Identification of Small Molecules that Inhibit DYT1 Early Onset Primary Dystonia-Associated Cell Pathology (AID 1645839; calls by dose curve; further: series mostly up to about 46 µM)
How it was run: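 In this high-content image screen, delE TorsinA mislocalization in inducible Flp-In 293 cells is scored as %pathology, with cell count serving as the counterscreen. Compound exposure lasts 48 h under tetracycline induction in reduced-serum medium.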

[7] = molecular target: Cytochrome P450 2D6 (Homo sapiens) (UniProt P10635); test: Cytochrome P450 family 2 subfamily D member 6 (CYP2D6) small molecule antagonists: luciferase biochemical (cell-free) qHTS assay (AID 1645840; active means well fitted curve in the direction sought with a large enough effect in the repeat runs; an effect the other way counts as inactive or inconclusive; further: nearly all actives have a fitted effect of over 55% in size; further: potency means the concentration at half of the fitted maximal effect)
Sequence of Cytochrome P450 2D6 (Homo sapiens) (P10635 whole entry, looked up): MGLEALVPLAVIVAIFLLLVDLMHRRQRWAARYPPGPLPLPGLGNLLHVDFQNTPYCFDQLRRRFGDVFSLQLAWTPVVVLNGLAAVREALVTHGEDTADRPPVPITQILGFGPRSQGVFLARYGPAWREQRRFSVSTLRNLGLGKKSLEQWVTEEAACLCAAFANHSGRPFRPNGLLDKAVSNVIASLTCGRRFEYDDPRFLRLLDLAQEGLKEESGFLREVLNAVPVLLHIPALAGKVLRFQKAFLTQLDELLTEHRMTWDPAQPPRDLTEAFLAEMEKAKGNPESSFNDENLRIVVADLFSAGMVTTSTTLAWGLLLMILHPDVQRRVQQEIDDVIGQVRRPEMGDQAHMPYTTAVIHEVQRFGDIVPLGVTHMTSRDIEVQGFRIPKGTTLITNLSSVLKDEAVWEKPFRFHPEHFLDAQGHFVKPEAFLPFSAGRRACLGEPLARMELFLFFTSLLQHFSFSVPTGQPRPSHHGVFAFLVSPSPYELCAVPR
How it was run: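 P450-Glo luminescent screen: recombinant CYP2D6 enzyme–proluciferin substrate mix preincubated with compound 10 min at room temperature, then NADPH regeneration added for 1 h at room temperature. Detection reagent added for 20 min; luciferin light read as relative luminescence units.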

[8] = molecular target: Cytochrome P450 2C9 (Homo sapiens) (UniProt P11712); test: Cytochrome P450 family 2 subfamily C member 9 (CYP2C9) small molecule antagonists: luciferase biochemical (cell-free) qHTS assay (AID 1645842; active means well fitted curve in the direction sought with a large enough effect in the repeat runs; an effect the other way counts as inactive or inconclusive; further: nearly all actives have a fitted effect of over 55% in size; further: potency means the concentration at half of the fitted maximal effect)
Sequence of Cytochrome P450 2C9 (Homo sapiens) (P11712 whole entry, looked up): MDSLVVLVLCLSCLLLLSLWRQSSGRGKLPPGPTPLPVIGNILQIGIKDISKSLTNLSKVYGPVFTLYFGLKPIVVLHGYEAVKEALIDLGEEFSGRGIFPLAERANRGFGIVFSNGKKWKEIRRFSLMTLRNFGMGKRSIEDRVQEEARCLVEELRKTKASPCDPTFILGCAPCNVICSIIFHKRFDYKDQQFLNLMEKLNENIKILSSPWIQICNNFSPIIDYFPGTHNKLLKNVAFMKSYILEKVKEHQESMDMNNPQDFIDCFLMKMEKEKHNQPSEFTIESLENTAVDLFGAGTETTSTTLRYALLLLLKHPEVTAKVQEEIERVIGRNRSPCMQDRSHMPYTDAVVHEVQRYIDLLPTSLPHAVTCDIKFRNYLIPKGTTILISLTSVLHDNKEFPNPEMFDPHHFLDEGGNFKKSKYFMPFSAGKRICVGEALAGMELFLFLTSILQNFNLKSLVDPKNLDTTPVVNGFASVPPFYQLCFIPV
How it was run: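 Luminescence, after 20 min with luciferin detection reagent, reflected CYP2C9 turnover during a 1 h NADPH-driven reaction at 37C. Enzyme-substrate mix contained 0.4% bovine serum albumin and was preincubated with compound 10 min at room temperature.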

[9] = Primary qHTS for inhibitors of nuclear receptor binding SET domain protein 2 (NSD2) in an isogenic RCH-ACV NSD2 p.E1099K mutant (9B) (AID 1645876); further: nearly all actives have a fitted effect of over 70% in size; further: potency means the concentration at half of the fitted maximal effect
[10] = Primary qHTS for inhibitors of nuclear receptor binding SET domain protein 2 (NSD2) in an RCH-ACV wild type WT cells (2C) (AID 1645877); further: nearly all actives have a fitted effect of over 70% in size; further: potency means the concentration at half of the fitted maximal effect
[11] = Counterscreen qHTS for small molecule stabilizers of the endoplasmic reticulum resident proteome: GLuc-NoTag assay (AID 1508627);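 further: SH-SY5Y cells given compound then 100 nM thapsigargin to empty ER calcium; series mostly up to about 76 µM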
How it was run: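 Luminescence of Gaussia luciferase secreted into the medium (coelenterazine, 0.07x final, unlysed cells) was the read-out. Human SH-SY5Y neuroblastoma cells constitutively secreting untagged GLuc received compound for 19 h, then 100 nM thapsigargin for 4 h.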

[12] = Confirmatory qHTS for small molecule stabilizers of the endoplasmic reticulum resident proteome: Secreted ER Calcium Modulated Protein (SERCaMP) assay (AID 1508628); further: nearly all actives have a fitted effect of over 40% in size; further: potency means the concentration at half of the fitted maximal effect
How it was run: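 SH-SY5Y cells stably expressing GLuc-SERCaMP, treated 16 h with compound (primary 1.53, 7.67, 38.3 uM; confirmation 11 concentrations, up to 76.6 uM), then 100 nM thapsigargin for 4 h. Secreted Gaussia luciferase in medium read by coelenterazine luminescence.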

[13] = Cell Viability qHTS for small molecule stabilizers of the endoplasmic reticulum resident proteome (AID 1508629); details: cell viability counter-screen, 100 nM thapsigargin for final 4 h;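 further: human SH-SY5Y neuroblastoma cells carrying the GLuc-SERCaMP reporter; compound exposure about 46 h in total before the viability read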
[14] = molecular target: Cytochrome P450 3A4 (Homo sapiens) (UniProt P08684); test: Cytochrome P450 family 3 subfamily A member 4 (CYP3A4) small molecule antagonists: luciferase qHTS assay (AID 1645841; active means well fitted curve in the direction sought with a large enough effect in the repeat runs; an effect the other way counts as inactive or inconclusive; further: nearly all actives have a fitted effect of over 45% in size)
Sequence of Cytochrome P450 3A4 (Homo sapiens) (P08684 whole entry, looked up): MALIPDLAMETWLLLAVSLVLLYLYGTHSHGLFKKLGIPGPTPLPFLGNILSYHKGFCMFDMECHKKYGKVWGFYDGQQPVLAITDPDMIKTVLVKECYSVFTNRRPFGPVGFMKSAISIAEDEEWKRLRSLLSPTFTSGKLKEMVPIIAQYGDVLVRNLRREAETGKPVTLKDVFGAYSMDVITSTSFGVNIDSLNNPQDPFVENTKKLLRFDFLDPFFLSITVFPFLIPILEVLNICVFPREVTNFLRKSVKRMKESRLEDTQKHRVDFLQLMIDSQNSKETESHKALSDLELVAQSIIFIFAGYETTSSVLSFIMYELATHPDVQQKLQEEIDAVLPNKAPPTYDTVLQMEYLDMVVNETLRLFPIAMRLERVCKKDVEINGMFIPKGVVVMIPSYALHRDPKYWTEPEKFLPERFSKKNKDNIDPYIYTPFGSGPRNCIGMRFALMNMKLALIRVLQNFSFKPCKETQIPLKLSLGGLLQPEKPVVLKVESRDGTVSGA
How it was run: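 Luminescent CYP3A4 activity readout: compounds plus enzyme-substrate mix 10 min at room temperature, reaction started with NADPH regenerating system for 1 h, stopped with detection reagent, read after 20 min. Ketoconazole served as control.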

[15] = molecular target: Calcium and integrin-binding protein 1 (Homo sapiens) (UniProt Q99828); test: Confirmatory qHTS for Identification of Calcium Integrin Binding Protein 1 (CIB1) Competitor (AID 1508617); further: nearly all actives have a fitted effect of over 65% in size
How it was run: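 FP competition: CIB1-GST (1 uM final) in 5 mM HEPES pH 7.4, 125 mM NaCl, 5 mM CaCl2, 0.01% Tween20 preincubated 15 min RT with compounds (up to 114 uM), then FITC-alphaIIb peptide (100 nM), 15 min RT; Ex 480/Em 540.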

O=S1(=O)c2cccc3cccc(c23)N1CCCN1CCN(c2ccc(F)cc2)CC1
Potency [1]: inactive
outcome [2]: inactive
Potency [3]: inactive
Potency [4]: inactive
Potency [5]: inactive
Potency [6]: inactive
Potency [7]: 3.47 µM (active)
Potency [8]: inactive
Potency [9]: inactive
Potency [10]: inactive

CC(Cc1cccc(C(F)(F)F)c1)NCCOC(=O)c1ccccc1 (stereo not given)
Potency [1]: inactive
outcome [2]: inactive
Potency [3]: inactive
Potency [4]: inactive
Potency [5]: inactive
Potency [6]: inactive
Potency [7]: 0.0069 µM (active)
Potency [8]: 19.5 µM (active)

CC(=O)c1ccc2c(c1)N(CCCN1CCC(CCO)CC1)c1ccccc1S2
Potency [1]: inactive
outcome [2]: inactive
Potency [3]: inactive
Potency [4]: inactive
outcome [11]: inactive

CN1CCCC(CC2c3ccccc3Sc3ccccc32)C1 (stereo not given)
Potency [1]: inactive
outcome [2]: inactive
Potency [3]: inactive
Potency [4]: inactive
Potency [12]: 22.4 µM (active)
max response [13]: -16.7% (inactive)
Potency [7]: 0.0692 µM (active)
Potency [8]: inactive
Potency [10]: 18.8 µM (active)

CN1CCN(C(c2ccccc2)c2ccccc2)CC1
Potency [1]: inactive
outcome [2]: inactive
Potency [3]: inactive
Potency [4]: inactive
outcome [11]: inactive
Potency [7]: 4.9 µM (active)
Potency [8]: inactive
Potency [9]: inactive
Potency [10]: inactive

Nc1ccn([C@@H]2O[C@H](CO)[C@@H](O)C2(F)F)c(=O)n1
Potency [1]: inactive
outcome [2]: inactive
Potency [3]: inactive
Potency [4]: inactive
Potency [5]: inactive
Potency [6]: inactive
Potency [7]: inactive
outcome [14]: inactive
Potency [8]: inactive

CCCCCCCCCCCCCCCC[N+](C)(C)CCN(Cc1ccc(OC)cc1)c1ncccn1
Potency [1]: inactive
outcome [2]: inactive
Potency [3]: inactive
Potency [15]: inactive
Potency [5]: inactive
Potency [7]: 5.49 µM (active)
Potency [8]: 24.5 µM (active)
Potency [9]: 0.668 µM (active)
Potency [10]: 0.75 µM (active)

COc1ccc(C2C(=O)c3ccccc3C2=O)cc1
Potency [1]: inactive
outcome [2]: inactive
Potency [3]: inactive
Potency [4]: inactive
Potency [5]: inactive
Potency [6]: inactive
Potency [7]: inactive
Potency [8]: inactive
Potency [9]: inactive
Potency [10]: inactive

CN1[C@@H]2CC[C@H]1CC(OC(=O)c1c[nH]c3ccccc13)C2 (stereo not given in full)
Potency [1]: inactive
outcome [2]: inactive
Potency [3]: inactive
Potency [4]: inactive
outcome [11]: inactive
Potency [12]: inactive
Potency [5]: 35.5 µM (active)
Potency [7]: 12.3 µM (active)
Potency [8]: inactive
Potency [9]: inactive
Potency [10]: inactive

Cc1cc2c(cc1CC(=O)c1sccc1S(=O)(=O)Nc1onc(C)c1Cl)OCO2
Potency [1]: inactive
outcome [2]: inactive
Potency [3]: inactive
Potency [4]: inactive
Potency [5]: inactive
Potency [6]: inactive
Potency [7]: 4.36 µM (active) and inactive
Potency [8]: 3.09 µM (active)
Potency [9]: inactive
Potency [10]: inactive
